Source: PubChem BioAssay (Tox21)
Records with an inconclusive call do not appear. Values without a mark were called inactive. The call rests on the fitted dose curve; in most records, active means well fitted cell-killing curve with a large enough effect in the repeat runs; inconclusive means weak or mixed curves; inactive means no such curve, though single readings can be large or run the other way.

Assay: qHTS assay to identify small molecule antagonists of the peroxisome proliferator-activated receptor delta (PPARd) signaling pathway - cell viability counter screen (AID 743213); further: nearly all actives have a fitted effect of over 50% in size
Conditions: PPARd-bla HEK293H viability, CellTiter-Glo luminescence, 17 h; series mostly up to 62 µM; viability change, negative = cytotoxic: at the top concentration
In short: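 Cytotoxicity counter screen: CellTiter-Glo luminescence read 30 min after addition, in the same wells as the reporter assay. There, PPARd UAS-bla HEK293H cells (3000/well) were treated 17 h at 37 C with compound and 300 nM L165041.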
On the % scale 0 is the no-effect control and ±100 the full control effect.

Row | SMILES | viability change, negative = cytotoxic
1 | CCOc1ncc(F)c(=O)[nH]1 | 15.5%
2 | CC(C)(O)CCc1ccccc1 | 7.45%
3 | COc1cc(NS(=O)(=O)c2ccc(N)cc2)nc(C)n1 | 9.19%
4 | SCCc1cnccn1 | -11.2%
5 | CCN(Cc1cccc(S(=O)(=O)O)c1)c1ccc(C(=C2C=CC(=[N+](CC)Cc3cccc(S(=O)(=O)O)c3)C=C2)c2ccccc2S(=O)(=O)[O-])cc1 | -21%
6 | COc1ccc(-c2cc(=S)ss2)cc1 | -1.04%
7 | CCO[Si](C)(CCCOCC1CO1)OCC (stereo not drawn) | -1.02%
8 | O=C1c2ccccc2C(=O)c2c(O)ccc(O)c21 | -1.86%
9 | CC(C)N=C=NC(C)C | -1.3%
10 | CCCCCc1ccco1 | -2.73%
11 | CCCCCCCCCCCCCCN(C)C | -13.9% [at 28.9 µM]
12 | CCCCCCCCCCCCCC(=O)OCC(O)CO (stereo not drawn) | -1.92%
13 | COc1ccc(-n2nc(C(F)F)cc2-c2ccc(S(C)=O)cc2)cc1 (stereo not drawn) | 0.424%
14 | CC[C@H]1OC(=O)[C@H](C)[C@@H](O[C@H]2C[C@@](C)(OC)[C@@H](O)[C@H](C)O2)[C@H](C)[C@@H](O[C@@H]2O[C@H](C)C[C@H](N(C)C)[C@H]2O)[C@](C)(O)C[C@@H](C)C(=O)[C@H](C)[C@@H](O)[C@]1(C)O | -11.9%
15 | c1ccc2sc(SSc3nc4ccccc4s3)nc2c1 | 4.79% [at 28.9 µM]
16 | CC(=O)OCC(=O)[C@@]1(OC(C)=O)[C@@H](C)C[C@H]2[C@@H]3C[C@H](F)C4=CC(=O)C=C[C@]4(C)[C@@]3(F)[C@@H](O)C[C@@]21C | 8.83%
17 | O=S(=O)(O)CO | 4.13%
18 | Cc1c(C2(c3cc(Br)c(O)c(Br)c3C)OS(=O)(=O)c3ccccc32)cc(Br)c(O)c1Br | -14.9%
